# USP30 inh: human USP30 deubiquitinase inhibition | Q70CQ3 | inhibition, % at 25 µM | AID 1645860 | purified USP30, Ub-rhodamine cleavage fluorescence | 5.3% of 47,000 active
# USP28 inh: human USP28 deubiquitinase inhibition; 3% of 47,000 active; AID 1645857; purified USP28, Ub-rhodamine cleavage fluorescence, 30 min; inhibition, % at 25 µM
# Target sequence (Q96RU2 whole entry, looked up): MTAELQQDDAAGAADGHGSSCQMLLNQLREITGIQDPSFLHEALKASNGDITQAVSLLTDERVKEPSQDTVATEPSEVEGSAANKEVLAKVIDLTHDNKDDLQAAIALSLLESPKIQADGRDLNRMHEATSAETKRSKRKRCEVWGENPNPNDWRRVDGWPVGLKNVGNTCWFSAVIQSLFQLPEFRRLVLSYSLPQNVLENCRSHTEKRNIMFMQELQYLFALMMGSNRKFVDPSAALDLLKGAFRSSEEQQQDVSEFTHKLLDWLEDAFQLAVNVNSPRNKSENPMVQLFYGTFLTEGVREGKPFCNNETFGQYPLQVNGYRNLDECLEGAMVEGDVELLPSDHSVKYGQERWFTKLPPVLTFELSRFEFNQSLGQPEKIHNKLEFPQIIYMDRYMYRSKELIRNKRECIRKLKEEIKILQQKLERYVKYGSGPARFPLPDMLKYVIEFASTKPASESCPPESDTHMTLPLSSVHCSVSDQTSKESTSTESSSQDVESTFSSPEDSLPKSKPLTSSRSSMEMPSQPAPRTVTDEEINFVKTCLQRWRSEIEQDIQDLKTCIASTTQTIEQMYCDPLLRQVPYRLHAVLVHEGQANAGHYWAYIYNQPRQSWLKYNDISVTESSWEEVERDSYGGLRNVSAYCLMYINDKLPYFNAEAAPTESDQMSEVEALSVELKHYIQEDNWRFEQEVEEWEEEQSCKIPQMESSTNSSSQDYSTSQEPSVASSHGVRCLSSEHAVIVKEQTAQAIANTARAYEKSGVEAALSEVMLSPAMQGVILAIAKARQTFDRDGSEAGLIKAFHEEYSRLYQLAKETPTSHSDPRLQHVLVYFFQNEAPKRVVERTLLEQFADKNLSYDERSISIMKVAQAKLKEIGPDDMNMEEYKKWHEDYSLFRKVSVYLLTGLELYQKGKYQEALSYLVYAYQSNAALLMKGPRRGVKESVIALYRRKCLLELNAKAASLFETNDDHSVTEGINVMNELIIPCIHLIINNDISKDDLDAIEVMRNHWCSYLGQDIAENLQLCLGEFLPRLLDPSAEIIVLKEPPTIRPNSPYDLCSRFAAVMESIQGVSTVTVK
# OTUD3 inh: blocks human OTUD3 ubiquitin-rhodamine cleavage | Q5T2D3 | purified OTUD3, Ub-rhodamine fluorescence, 2 h | inhibition, % at 25 µM | 0.7% of 47,000 active | AID 1645858
# USP17 inh: human USP17-like deubiquitinase inhibition. A8MUK1. purified USP17, Ub-rhodamine cleavage fluorescence, 3 h. inhibition, % at 50 µM. 6.5% of 47,000 active
# * marks the source's active call; other numbers are inactive results; . = no result given. This is a sample that favours compounds with a hit; in the whole collection about 12% have one here. Rule as the data show it: active = inhibition above about 30%; inactive = the rest.
SMILES,USP30 inh,USP28 inh,OTUD3 inh,USP17 inh
Cn1c(CN2C[C@@H](O)[C@H](NC(=O)c3cscn3)C2)nc2ccccc21,-30.0,-19.5,-8.4,-25.5
CC1=C(c2ccc(C)c(C)c2)S(=O)(=O)NC1=NCC(=O)NCc1cccc(C)c1,2.2,3.1,-2.3,10.6
Cc1occc1-c1nnc(SCC(=O)Nc2ccc3[nH]c(=O)[nH]c3c2)n1C,-13.5,-1.9,-10.2,44.7*
Cc1ccc(NC(=O)Cn2c(=O)n(CC(=O)NCCc3ccccc3)c(=O)c3sccc32)cc1C,46.8*,10.6,1.0,23.1
O=C(Oc1ccc(-c2nccc(-c3cccs3)n2)cc1)c1ccco1,24.8,21.1,23.8,48.5*
COc1cnc(CSc2ccccc2)cc1OCC(=O)Nc1ccc(F)cc1F,35.6*,10.9,6.6,34.1*
CC(=O)N1CCC(c2cc(-c3ccc(C(=O)O)cc3)nc(C)n2)CC1,4.9,5.3,3.8,0.9
CSc1cccc(NC2c3ccccc3C(=O)N2c2cccnc2)c1 (centres undefined),17.3,20.7,7.6,1.3
COc1ccc(Cl)cc1NC(=O)C1[C@@H]2C(=O)N(Cc3ccc4c(c3)OCO4)C(=O)[C@@H]2[C@H]2c3ccccc3C=CN12 (some centres undefined),-99.3,45.2*,13.6,24.2
O=S(=O)(NCc1nnnn1-c1ccc(F)c(F)c1)c1ccc2ccccc2c1,-30.2,-5.8,-6.2,-14.8
CCCCN1CCN(c2ccc3c(c2)OCO3)C1=O,11.7,36.9*,14.8,9.7
O=C(Cc1cc(-c2ccccc2)on1)NCc1c(F)cccc1F,23.1,27.4,7.5,53.5*
O=c1ccc(-c2noc(-c3ccc4c(c3)OCO4)n2)c[nH]1,-16.9,-13.3,-3.1,-6.8
COc1ccc(S(=O)(=O)NCc2ccc(C(=O)N3CCN(c4ccccn4)CC3)cc2)cc1,11.2,3.2,6.0,6.3
CCCn1cc(C(=O)N2CCC3(CC2)CC2(CO3)Nc3ccccc3-n3cccc32)c(C)n1 (centres undefined),4.8,9.5,6.8,66.8*
CN(C)S(=O)(=O)c1ccc(N(C(=O)c2cnccn2)C(C(=O)NC2CCCCC2)c2ccccc2)cc1 (centres undefined),-3.4,-6.0,-6.7,-12.5
NC(=O)C1CN(C(=O)c2ccnc(Cc3ccc(F)cc3)c2)C1,15.4,3.2,9.5,-0.4
COc1ccccc1NC(=O)CN=C1NS(=O)(=O)C(c2ccc(F)cc2)=C1C,-2.6,0.6,-6.3,12.3
Cc1ccc(S(=O)(=O)N2C[C@H]3C[C@H](C(=O)N(C)C)[C@@H](C2)O3)cc1,14.1,6.5,4.4,0.5
COc1ccccc1NC(=O)N1CCN(CCc2ccccc2)CC1,16.9,0.6,3.1,3.9
CCn1c(=O)[nH]c2ccc(Br)cc2c1=O,15.0,2.9,6.8,5.9
O=C(c1ccccc1F)N1CCC(c2[nH]nc3nccnc23)CC1,35.4*,18.6,14.6,17.3
Cc1ccc(NC(=O)N2CCC3(CC2)Nc2ccccc2-n2cccc23)cc1,-5.3,6.6,-2.3,-8.2
N=c1sccn1CC(=O)Nc1ccc(Oc2ccccc2)cc1,9.9,37.1*,4.5,0.5
NC(=O)c1ccc(N2CCN(c3ccccc3O)CC2)c([N+](=O)[O-])c1,-9.9,12.1,3.7,31.6*
SMILES,USP30 inh,USP28 inh,OTUD3 inh,USP17 inh
O=C(CSc1n[nH]c(-c2ccc(F)cc2)n1)Nc1ccc(F)cc1,-0.7,-3.0,-4.7,-6.5
CCn1c(CNc2ccc(C)cc2)nnc1SCC(=O)Nc1ccccc1F,15.9,28.4,6.2,-8.0
O=C(NCCn1cc(SCC(=O)N2CCOCC2)c2ccccc21)c1ccc(Cl)cc1Cl,4.3,-0.9,1.7,-3.5
COC(=O)c1ccc(CNC(=O)c2cc3ccccc3oc2=O)cc1,.,.,2.5,62.1*
O=C(COc1ccccc1F)N1CCSc2ccc(Cl)cc21,34.2*,41.4*,25.7,31.5*
CCCCC(C)/C=C(C)/C=C(\C)C(N)=O (centres undefined),32.1*,29.1,13.5,26.8
COc1ccccc1-c1nc2c3c(C)c(C)n(-c4ccc(Br)cn4)c3ncn2n1,-148.7,-12.2,-22.8,51.1*
CCOc1cc(N2CCOCC2)c(OCC)cc1NC(=O)c1cc(-c2ccncc2)nc2ccccc12,-9.4,8.7,11.6,65.8*
O=C(NCc1ccc2c(c1)OCO2)c1[nH]nc2c1CCc1ccccc1-2,56.9*,24.2,7.0,60.0*

# High-throughput results (PubChem)
